Experimental data: the supplement of paper PMC6555819

Assays:
Assay in all cases: PBM binding z-score (relative to random genomic background probes); higher = stronger binding; sequences stand for … in GC…GCGATTGACAGCGTAGAATGAAGG
[1] = test system: PPARg:RXRa DBDmut IVT, anti-RXR (DBD mutation: RXRa K156A/R161A, NR concentration 270 nM, RXRa partner concentration 90 nM)
In short: (§1)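 Random background probes are the reference for binding z-scores. These scores derive from regression-normalized fluorescence on custom Agilent 4×180K protein-binding microarrays incubated 1 h with ligand-free nuclear receptor dimers. Binding was detected with antibodies against each partner (one per run).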

[2] = test system: PPARg:RXRa IVT, anti-PPARg (NR concentration 270 nM, RXRa partner concentration 90 nM)
In short: as §1

[3] = test system: PPARg DBDmut:RXRa IVT, anti-PPARg (DBD mutation: PPARg1 K132A/R137A, NR concentration 270 nM, RXRa partner concentration 90 nM)
In short: as §1

[4] = test system: PPARg DBDmut IVT, anti-PPARg (DBD mutation: PPARg1 K132A/R137A, NR concentration 270 nM)
In short: as §1

[5] = test system: PPARg homodimer (NR concentration 180 nM)
In short: as §1

[6] = test system: PXR:RXRa (NR concentration 270 nM, RXRa partner concentration 90 nM)
In short: as §1

[7] = test system: PXR homodimer (NR concentration 270 nM)
In short: as §1

[8] = test system: RARa:RXR (NR concentration 270 nM, RXRa partner concentration 90 nM)
In short: as §1

[9] = test system: RARa homodimer (NR concentration 270 nM)
In short: as §1

[10] = test system: RARb:RXRa (NR concentration 270 nM, RXRa partner concentration 90 nM)
In short: as §1

[11] = test system: RARb homodimer (NR concentration 270 nM)
In short: as §1

[12] = test system: RARg:RXRa (NR concentration 270 nM, RXRa partner concentration 90 nM)
In short: as §1

[13] = test system: RARg homodimer (NR concentration 270 nM)
In short: as §1

[14] = test system: RXRa DBDmut IVT, anti-RXR (DBD mutation: RXRa K156A/R161A, NR concentration 90 nM)
In short: as §1

[15] = test system: RXRa homodimer (NR concentration 180 nM)
In short: as §1

[16] = test system: THRa:RXRa (NR concentration 90 nM, RXRa partner concentration 90 nM)
In short: as §1

[17] = test system: THRa homodimer (NR concentration 90 nM)
In short: as §1

[18] = test system: VDR homodimer (NR concentration 270 nM)
In short: as §1

Sequence | PBM binding z-score [1] | PBM binding z-score [2] | PBM binding z-score [3] | PBM binding z-score [4] | PBM binding z-score [5] | PBM binding z-score [6] | PBM binding z-score [7] | PBM binding z-score [8] | PBM binding z-score [9] | PBM binding z-score [10] | PBM binding z-score [11] | PBM binding z-score [12] | PBM binding z-score [13] | PBM binding z-score [14] | PBM binding z-score [15] | PBM binding z-score [16] | PBM binding z-score [17] | PBM binding z-score [18]
CGTCCAAGGTCTGAGAGGTCAGTGAATGCCGAGT | 0.28 | 0.77 | -0.424 | -1.57 | 1.81 | 2.94 | 1.65 | 2.79 | 0.0831 | 3.24 | 3.72 | 2.97 | 3.36 | 0.83 | 2.29 | 2.52 | 1.29 | 2.01
TAGCCGAGGTCATTGGGCCAGTATAGTACGCATC | 2.68 | 4.59 | -0.49 | 0.82 | 2.28 | 5.5 | 2.28 | 4.87 | 0.0596 | 4.78 | 3.98 | 5.93 | 5.86 | 4.42 | 6.61 | 4.01 | 2.77 | 5.01
GCAGAAAGGTGAAACGCAGGTAACTCAGGGTGGC | 3.02 | 2.42 | -0.00989 | -0.405 | 0.213 | 0.633 | -0.804 | 1.9 | -0.501 | 2.88 | 1.55 | 3.22 | 1.84 | 0.00146 | 2.31 | 2.25 | -0.396 | -0.808
GCTGCCAGGTCAACTGATGGTCAGCTAAAGCTCG | 2.71 | 2.73 | 0.45 | -0.276 | 4.33 | 2.76 | -0.337 | 4.22 | -0.0772 | 4.46 | 3.58 | 5.49 | 5.38 | 1.94 | 3.81 | 3.68 | 2.18 | 0.679
TCTTGTAGATCAGCAGGTTAAGACAGCTGGCCAA | 1.91 | 0.417 | 0.269 | 0.156 | 0.137 | 0.129 | -0.0251 | 0.309 | 0.389 | 0.0665 | 0.0345 | 0.0307 | -0.276 | 0.415 | 0.431 | 0.272 | -0.416 | -0.184
CCTAGCTGGTCAAGGTCACACACGCTATAGGTAC | 1.88 | 2.8 | 0.834 | 0.076 | 3.15 | 4.03 | 1.43 | 4.64 | 2.61 | 3.99 | 4.06 | 4.56 | 4.74 | 1.82 | 4.92 | 3.97 | 3.76 | 2.88
TATTGTAGATCAAGCAGGTTAAGAAAGCCTGAGT | 0.302 | 1.02 | 0.542 | 0.816 | 0.0743 | 0.218 | -0.248 | 0.378 | 0.348 | -0.0192 | 0.00937 | 0.285 | 0.147 | -0.887 | 0.374 | 0.288 | -0.434 | 0.132
CGTCAAAGTTCAACTAAGGTAACATAAAGCACGC | 0.273 | 2.52 | 1.34 | 1.66 | 3.27 | 5.54 | 3.1 | 4.35 | 1.57 | 5.25 | 4.23 | 5.98 | 6.47 | 4.9 | 5.01 | 5.25 | 1.77 | 3.89
ATCTCTAGGTAACCAAGTTCTGTGAATGCCGAAC | 3.07 | 2.82 | 0.454 | 0.664 | 0.688 | 0.262 | 0.109 | 0.329 | 0.574 | 0.423 | 0.202 | 0.225 | 0.194 | -0.0032 | 0.246 | 0.718 | 0.76 | 0.355
GCTAGCAGGCCATTTGTGTCACTCAATGACGGGC | 1.46 | 0.556 | -0.775 | -0.917 | -0.822 | -0.691 | -0.552 | -0.532 | -0.827 | 0.161 | -0.0499 | -0.217 | 0.011 | 0.131 | -0.25 | -0.583 | -0.967 | -0.895
AGCTCTAGGTAAAGTTCAGTGAAAGATCGATAGA | 2.67 | 1.47 | 0.472 | 0.107 | 0.759 | 1.27 | 1.19 | 0.896 | 0.442 | 2.67 | 2.32 | 1.94 | 2.58 | 1.43 | 0.97 | 0.941 | -0.0509 | 1.6
ATATGTAGGTTACATCCGGGTCCTTCAGGCTATG | 7.33 | 7.38 | 2.34 | 1.87 | 0.864 | 0.482 | 0.298 | 0.744 | 0.322 | 0.999 | 0.958 | 0.862 | 0.764 | 0.474 | 1.07 | 1.51 | 0.753 | 0.68
CGAACTAGGTCATCCAGGACAGTTAATACATTGA | 7.93 | 8.11 | 4.57 | 2.72 | 2.19 | 2.02 | 1.63 | 2.6 | 1.19 | 3.72 | 3 | 3.93 | 4.66 | 2.41 | 2.99 | 3.54 | 2.15 | 2.37
GCATATAGGTAATACAAGGTGAAAGTACGATTGT | 3.58 | 3.44 | 1.47 | 0.563 | 0.701 | 0.648 | 0.0601 | 1.84 | 0.78 | 0.387 | 0.886 | 0.699 | 0.793 | 0.0522 | 0.99 | 4.29 | 0.806 | 0.163
ATATGTAGGTTACTTCCGGGTCATTCAGGCTATG | 7.27 | 7 | 2.25 | 1.76 | 2.39 | 3.68 | 1.81 | 3.76 | 0.485 | 2.36 | 3.02 | 3.9 | 2.02 | 1.23 | 3.02 | 3.91 | 2.57 | 2.58
